Hits are enriched below; roughly 21% of the tested compounds scored in any of these assays.
Pf growth 96h = P. falciparum growth inhibition at 96 hour, primary screen for plastid delayed-death inhibitors; P. falciparum luciferase reporter growth, 96 h; Potency, µM (titrated, usually from 28.7 µM), actives largely listed as inhibitors; actives 6.9% (n = 320,000); AID 504834
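Infected RBCs, 2% Hct / 0.05% parasitemia final; luciferase-reporter P. falciparum; cpd 96 h, 37 C, 5% CO2; luciferase detection reagent; luminescence.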
Shiga toxin inh = Shiga toxin inhibition. Vero cells, Shiga toxin protein synthesis inhibition reporter. inhibition, % at 38.7 µM. actives 9.2% (n = 290,000). AID 2315; in the data active = inhibition mostly above about 28%, no sharp cut-off; inactive = mostly below about 43%
NS1 function inh = blocks influenza NS1 protein function | Potency, µM (titrated, usually from 46.1 µM) | actives 0.4% (n = 270,000) | AID 2326; calls by dose curve; note: actives are rising curves; nearly all actives have a fitted effect of over 50% in size
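Recovery from NS1-induced slow growth read by OD600 in budding yeast switched to galactose assay medium (pH 6.0, -URA) at 1:100 dilution. Compound 23 nl per well; the matching strain lacking NS1 serves as control.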
CHX counter = counter-screen hit for Shiga toxin inhibitors, cycloheximide | AID 2314 | actives 12% (n = 300,000) | cell reporter, cycloheximide protein synthesis inhibition counterscreen | max response, %; in the data active = max response mostly above about 13%, no sharp cut-off; inactive = mostly below about 14%; note: read at 38.3 µM for the half of the compounds with a filed dose
Pf growth 48h = P. falciparum growth inhibition at 48 hours (one generation); Potency, µM (highest dose often 28.7 µM), actives largely listed as inhibitors; P. falciparum luciferase growth in erythrocytes, 48 h; AID 504832; actives 5.9% (n = 310,000)
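Compounds are pin-transferred into medium, infected erythrocytes (2% hematocrit, 0.1% parasitemia final) are added, and plates sit one parasite generation at 37 C in 5% CO2. Detection reagent is then added and luminescence measured.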
SARS PLP yeast = inhibitors of SARS-CoV papain-like protease in yeast; S. cerevisiae expressing SARS-CoV PLpro, growth rescue; Potency, µM (highest dose often 32.9 µM), hits mostly activators; actives 0.19% (n = 330,000); AID 485353; calls by dose curve; note: nearly all actives have a fitted effect of over 55% in size
Numbers stand for hits; n = inactive; u = inconclusive; x = not tested or not shown; [ ] = another dose, or the depositor's remark. Unless noted, calls come from the whole dose curve; as a rule, active = well fitted inhibition curve with a large enough effect; inconclusive = small, poorly fitted or top-dose-only effect, or another doubt; inactive = no such curve, though single readings can be large or run the other way.

SMILES | Pf growth 96h | Shiga toxin inh | NS1 function inh | CHX counter | Pf growth 48h | SARS PLP yeast
COCC(C)n1c(C)cc(C(=O)CSc2ccc(NC(C)=O)cc2)c1C (stereo not drawn) | x | 52 | n | 26 | n | n
CCCCCCCCCC[n+]1cccc2c3ccccc3ccc21 | u | n | x | n | 2.1µM | n
Oc1ccc(-c2ccccc2)cc1CN1CCCCCC1 | u | n | n | n | 0.657µM | n
CCOC(=O)N1CCC2(CC1)C(C#N)=C(N)Oc1c2c(C)nn1-c1cccc(Cl)c1 | n | n | n | n | 9.3µM | n
COc1ccc(NC2CCCN(C(=O)CCc3cn[nH]c3)C2)cc1 (stereo not drawn) | n | n | n | n | u | n
COc1cccc(C(=O)NC2CC3CCCC(C2)N3CC(=O)Nc2ccccc2)c1 (stereo not drawn) | u | n | n | n | 5.2µM | n
CCOc1ccc(S(=O)(=O)N2CCC(C(=O)NC3CC3)CC2)cc1C | n | n | n | n | u | n
Nc1ccc(Cc2ccc(N)c(O)c2)cc1O | u | 43 | x | n | n | n
CCOC(=O)c1c(S(=O)(=O)NCc2ccc(OC)cc2)c(C)n(C)c1C | n | n | n | n | n | n
Cc1ccsc1/C=N/n1cnnc1 | n | n | n | n | n | n
CC(=C/c1ccccc1)/C=C1/SC(N2CCOCC2)=NC1=O | n | 30 | n | 23 | n | n
COC(=O)CCC(=O)OC1(C)C(=O)C=C2C=C(C3CC3)N(CCc3c[nH]c4ccccc34)C=C2C1=O (stereo not drawn) | u | n | n | n | 12µM | n
Nc1nc(-c2ccc(Br)s2)c(Br)s1 | x | 63 | n | 38 | n | n
COc1cc(-c2nc(-c3cccc(C(F)(F)F)c3)no2)cc(OC)c1OC | 11.7µM | n | n | n | u | n
COc1cc(OC)c(OC)cc1CCC(C)NC(=O)Cc1ccccc1 (stereo not drawn) | n | n | n | n | n[0.00184 µM] | n
CN(C(=O)COC(=O)CNC(=O)c1ccc(Cl)cc1Cl)c1ccccc1 | n | n | x | n | n | n
CCOC(=O)C1CCN(C(=O)COC(=O)c2ccccc2C(=O)c2ccc(Cl)cc2)CC1 | n | x | x | x | u | n
CCOc1ccc(NC(=O)c2cccc3c2C(=O)N(Cc2cccnc2)C3)cc1 | n | n | n | n | u | n
CCOC(=O)c1nn(-c2cc(C(=O)OC)cc(C(=O)OC)c2)cc1O | n | n | n | n | n | n
CCOC(=O)c1c(/N=C/C2=C(O)CC(C)(C)CC2=O)sc(C(C)=O)c1C | n | 57 | n | 23 | n | n
CCOc1ccc(NC(=S)N2CCN(CCN3C(=O)c4cccc5cccc(c45)C3=O)CC2)cc1 | n | n | x | n | u | n
Cc1nn(C)cc1C(=O)Nc1ccc2c(c1)OCCO2 | n | 71 | n | 43 | n | n
O=C(NCc1ccccc1)[C@@H]1C[C@H]1[C@@H](NP(=O)(c1ccccc1)c1ccccc1)c1ccccc1 | 14.7µM | n | n | n | u | n
COc1ccccc1CNC(=O)C1CCN(S(=O)(=O)c2ccc3c(c2)C(C)(C)C(=O)N3C)CC1 | u | n | n | n | u | n
Cc1ccc(NC(=O)CSc2ccccc2NC(=O)c2ccccc2)cc1Cl | n | n | n | 34 | n | n
SMILES | Pf growth 96h | Shiga toxin inh | NS1 function inh | CHX counter | Pf growth 48h | SARS PLP yeast
O=C(Nc1ccc2nc(-c3cccs3)c(-c3cccs3)nc2c1)NC1CC1 | 9.3µM | n | n | n | x | n
O=C(Nc1ccccc1C(=O)NCc1ccccc1)C1=CSCCO1 | u | n | n | n | n | n
Cc1cc(C)nc(NC(=S)NC(=O)c2ccccc2)n1 | 0.93µM | n | n | n | n | n
CS(=O)(=O)Nc1ccc(C(=O)Nc2ccc(S(=O)(=O)N3CCCC3)cc2)cc1 | n | n | x | n | u | n
CC(C)c1onc(-c2c(Cl)cccc2Cl)c1COc1ccc(/C=C/c2cccc(C(=O)O)c2)c(Cl)c1 | x | 60 | x | 36 | x | x
Cc1cc(C)cc(C(=O)Nc2cccnc2)c1 | u | x | n | n | n | n
O=C(NCCCN1CCOCC1)c1cc(C(=O)C2CCCCC2)c[nH]1 | n | n | x | n | 10µM | n
CCCCNC(=O)CC1N=C2c3ccccc3N=C(SCC(=O)Nc3ccccc3OC)N2C1=O (stereo not drawn) | n | n | n | n | 10µM | n
O=C(CSc1ncccc1-c1nc2ccccc2[nH]1)N1CCN(c2ccccc2F)CC1 | n | n | u | 55.9 | n | n
CCn1cnc2scc(-c3ccc(OC)cc3)c2c1=O | 10µM | n | n | n | n | n
COc1ccccc1OCCC(=O)NNC(=O)c1ccccc1F | n | x | x | x | n | n
O=C(O)c1nnn(-c2cccc(C(F)(F)F)c2)c1-c1ccccc1 | u | n | n | n | n | n
CCOC(=O)c1cnc2ccc(C)cc2c1NCCO | u | n | n | n | 13µM | n
COc1ccccc1C(=O)OCc1ccc2sc(C)nc2c1 | n | 78 | n | 28 | n[5.75 µM] | n
COC(=O)C1CCN(C(=O)COC(=O)CSc2ccc(C(N)=O)cc2[N+](=O)[O-])CC1 | n | x | x | x | n | n
Cc1ccn(CCC(=O)Nc2ccc(-c3ccno3)cc2)n1 | u | n | n | n | n | n
CC1CN=C(N(C(=O)Nc2ccccc2)C(C)C)S1 (stereo not drawn) | u | n | n | n | n | n
O=C(NCCCc1ccccc1)c1c(O)nc2sccn2c1=O | u | x | x | x | u | n
C/C(=N\NS(=O)(=O)c1ccc(C)cc1)c1ccc(C)s1 | u | n | n | n | n | n
Cc1ccc(OCCCSc2n[nH]c(N)n2)cc1 | n | n | n | 15.0 | n | n
Cc1onc(-c2ccccc2)c1-c1ccnn1S(=O)(=O)c1ccc(Cl)cc1 | 3.29µM | 88.3 | n | 44.1 | u | n
COc1ccc(C(=O)Nc2cccc(-c3nc4ncccc4o3)c2C)cc1OC | 3.7µM | n | n | n | n | n
CCC(C)Sc1ccc(-c2nc3cc(C)ccn3c2NC2CCCCC2)cc1 (stereo not drawn) | x | x | x | x | x | n
CC(C)(C)CC(=O)Nc1cc2c3c(c1)CCN3C(=O)CC2 | n | n | n | n | n | n
COc1ccc(C(=O)c2cnc(C(C)C)n2C)cc1 | x | 82.2 | n | 16.3 | n | n
C[C@H](NC(N)=O)C(=O)OCC(=O)NCc1cccs1 | u | n | x | n | n | n
COc1cc2nc(Nc3ccc(C)c(C)c3)nc(N)c2cc1OC | n | n | n | n | 0.522µM | n
COc1ccccc1N1CCN(C/C(O)=C(\C#N)c2nc(-c3ccccc3)cs2)CC1 | u | n | u | n | n | n
FCCCOc1ccc(-c2nccc(-c3ccc(Br)cc3)n2)cc1 | n | n | n | n | n | n
COc1ccc(CCN(Cc2ccccn2)C(=S)Nc2cccc(C)c2)cc1OC | n | n | x | n | 11.7µM | n

Screening results: PubChem BioAssay, National Center for Advancing Translational Sciences (NCATS)
